The results in this text go back to the antibiotic and cytotoxicity screens of Wong et al. (2023).

Hit rate of the full screen: of about 39,000 compounds, about 3,300 (8.5%) were called active. The sample holds actives, similar compounds and a random draw of the others, so the mix is not that of the screen.

The test system of the experiment is HepG2. The experiment is described as follows: cytotoxicity call (relative viability < 0.9). As to conditions: 10 µM.
As to `CN(C)c1nc(NCCO)c2cnn(C)c2n1`, the cytotoxicity call is “inactive”.

`C[C@@H]1CCCCO[C@@H](CN(C)S(=O)(=O)c2cccs2)[C@@H](C)CN([C@@H](C)CO)C(=O)c2cc(NS(=O)(=O)c3ccc(Cl)cc3)ccc2O1`: the cytotoxicity call is “active”.

As to `Cc1ccc(S(=O)(=O)N(C)C[C@@H]2OCCCC[C@H](C)Oc3ccc(NC(=O)Nc4ccc(C(F)(F)F)cc4)cc3C(=O)N([C@H](C)CO)C[C@@H]2C)cc1`, the cytotoxicity call is “inactive”.

Take `C[C@@H]1CN([C@@H](C)CO)C(=O)c2cc(NC(=O)CCC(F)(F)F)ccc2O[C@@H]1CN(C)C(=O)Nc1cccc2ccccc12`: the cytotoxicity call is “inactive”.

Regarding `C[C@H](CO)N1C[C@H](C)[C@@H](CN(C)C(=O)Nc2ccc(C(F)(F)F)cc2)Oc2ccc(NS(=O)(=O)c3ccc(F)cc3)cc2C1=O`, the cytotoxicity call is “inactive”.

As to `CC[n+]1oc(-c2ccccc2)cc1C`, the cytotoxicity call is “active”.

For `COc1ccc(NC(=O)Nc2ccc3c(c2)C(=O)N([C@H](C)CO)C[C@H](C)[C@@H](CN(C)Cc2ccc(C(F)(F)F)cc2)O3)cc1`, the cytotoxicity call is “inactive”.

Regarding `C[C@@H]1CN([C@H](C)CO)C(=O)c2cc(NC(=O)Nc3ccc(F)cc3)ccc2O[C@@H](C)CCCCO[C@H]1CN(C)S(=O)(=O)c1cccs1`, the cytotoxicity call is “inactive”.

With `C[C@H]1CN([C@@H](C)CO)C(=O)c2cccc(NC(=O)c3ccc(-c4nccs4)cc3)c2O[C@H]1CN(C)C(=O)Nc1ccc(C(F)(F)F)cc1`, the cytotoxicity call is “inactive”.

For `CC(C)(C)S(=O)N1Cc2cc(C(=O)N3CCN(Cc4ccccc4)CC3)nc(-c3cccc(C#CCC4CCCC4)c3)c2[C@H]1CCO` (stereo not given in full), the cytotoxicity call was “active”.

With `COC(=O)c1c(C(=O)OC)c2n(c(=O)c1-c1ccccc1)[C@@H]1c3ccccc3O[C@@](COCc3ccc(OC)cc3)([C@@H]1COC(=O)c1ccccc1)N2C`, the cytotoxicity call was “inactive”.

Consider `Nc1no[n+]([O-])c1-c1ccccc1`, for which the cytotoxicity call was “inactive”.

Turning to `CO[C@H]1O[C@H](COC(=O)NCCCCCC(=O)NO)[C@@H](OC(=O)c2ccccc2)[C@H](OC(=O)Nc2ccccc2-c2ccccc2)[C@@H]1OC(=O)Nc1ccccc1-c1ccccc1`, the cytotoxicity call was “active”.

Turning to `COc1ccc(NC(=O)Nc2ccc3c(c2)C(=O)N([C@@H](C)CO)C[C@@H](C)[C@@H](CN(C)C(=O)Nc2ccc(OC)cc2)OCCCC[C@H](C)O3)cc1`, the cytotoxicity call was “inactive”.

Turning to `Cc1nc2ccccc2n1Cc1ccc(Cl)cc1`, the cytotoxicity call was “active”.

As to `CO[C@H]1CN(C)C(=O)c2cc(NC(=O)NC3CCCCC3)ccc2OC[C@@H](C)N(CCc2ccccc2)C[C@H]1C`, the cytotoxicity call is “inactive”.

With `CC(=O)N1CCC(C(=O)O)CC1`, the cytotoxicity call is “inactive”.
